# Results reported in the supplement of paper PMC6555819.
# Tested on: VDR:RXRa (NR concentration 270 nM, RXRa partner concentration 90 nM)
# Assay: PBM binding z-score (relative to random genomic background probes); higher = stronger binding; sequences stand for … in GC…GCGATTGACAGCGTAGAATGAAGG
# Procedure: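 Protein-binding microarray (Agilent 4x180K custom design, double-stranded 60-nt probes: 5' GC cap, 34-nt variable region, 24-nt constant primer region; full probe sequence given). Purified or IVT nuclear receptor:RXRα heterodimers (3:1 NR:RXRα, mostly 270:90 nM) or homodimers were incubated for 1 h in PBS with 2% milk and no ligand, then detected with Alexa488 antibodies. Fluorescence from o1-orientation probes (~5 replicates averaged) was converted to z-scores against 500 random hg19 background probes. Variable regions are seed direct-repeat (DR0–DR5) sites, all their single-nucleotide variants and half-site ablations.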
row,Sequence,PBM binding z-score
1,TTACCAAGGTGGAGGTCGTTGATCCCTCTGTAGA,1.65
2,TAGCCTAGGTCATTCAGTGGCCAGTATAGAAAGC,2.43
3,TTACCAAGGTGAGAGGTCGTTGATGCACGCCTTG,2.25
4,AGAACGAGGGCACCCTGAGTTGATAGCAGAGTAG,1.47
5,TATACAGGGTCAAAGGCCAGTGTACGAATGTCGA,4.84
6,GCGACTGGGGCAAAGCAGGTTACGATAAGGTTGG,0.0646
7,CAAACTAGGTCAAAGGTCATAGTCGAGCCAACCA,6.71
8,CAGCCTAGGTCAGGGCGAGTATAGGAGGAACGTT,0.552
9,TCTTGTTGATCAACAGGAGGTTAAGAAAGATCGA,0.368
10,TGAATGAGGTTCTAAGATCAGGGAACGTTGCAAA,-0.428
11,CGTCCAAGGTCATAGGAGGTCGGTGAAGACAGAT,5.71
12,CAAACGAGGGCATGAGTTGATAGCAAATGCCGAT,1.58
13,GCTTGTAGATCAGGGTTAAGAAAGACTAAGCTAA,0.179
14,GGAACGAGGGCATTCGAGTTGACAGCATGGCGAT,3.41
15,CAAACTAGGTCAAAGGTCTAAGTCGAGCCAACCA,2.98
16,TAGCCTAGGTCAGAGCGGGCCAGTATACGCTATA,0.36
17,ATCTCTAGGTAACAAGTTCAGGGAAAGAGAGGAC,2.25
18,GCTTGTAGATCAAGGTTAAGCAAGACTAAGCTAA,0.0624
19,TCGAGTAGGTTAGGGTCATTCAGAATGGCGTCGA,4.32
20,ATCGAAAGGTCGAAGGTGAGTATGCCCACCCGAA,2.68

row,Sequence,PBM binding z-score
1,TCTTGTAGTTCAAGCAGGTTAAGAAAGCCTGAGT,3.32
2,GCATATAGGTAATACTAGGTGAAAGTCCGATTGT,0.212
3,CGACAAAGTTCAACTAAGGTAACGTAAAGCACGC,4.67
4,CAAACTAGGTAAAGAGGTCAAAGTCCGCTTCCCG,4.92
5,CCTAGTTGGTCTAGGTCACACACGCTATAGGTAC,1.42
6,CATACAGGGTCAGCTAGGCTAGAGTAGGGACGGC,3
7,AGGCAAAGTTCATCTAGGTAACGTAAGATATGCT,4.86
8,CGTCCAAGGTCAATGCTCGGTCAGTGAAAGCATT,4.21
9,TCTATTAGTTGATTAGCGCAACCGAAACAGCGGA,0.694
10,CAAACTAGGTCACCGCAAGGTCAAAGTCCGCATG,6.39
11,CCGACTGAGGCAGAAAGGTTACCATACCATCCGG,0.732
12,ATATGTAGGTTAGCTGGGGTCATTCTGACTAGGC,6.29
13,TCTGCTAGGTCAACGGTGGTCAGCTAATCTGCTA,1.95
14,TCTAGTTGGACAAAGGTCACACACTCGAAATGCG,5.09
15,CGAACTAGGTCAGAACAGGACAGTGATGGATGAT,0.651
16,GGAACGAGGGCACGTTGATAGCAGAGTTTGATGG,0.909
17,CCTACTGGGCGAAAGGTCATTGATTCCAATGCTC,4.43
18,ATCTGTAGGTTAAGGGTCATTCAGGTTGGTTCGC,5.77
19,CCGACTGGGGTAAAGGTTACCATACTCAGTACGA,1.18
20,ACTAGCAGGCCAAGTTTGGGGCACTCAAACAAAG,-0.558
